BAZ2B inh – blocks human BAZ2B; AID 504333; Q9UIF8; hit rate 4.4% among 360,000; AlphaScreen BAZ2B-H3K14Ac peptide displacement; Potency, µM (series often up to 114 µM), for inactives: at the top dose activity change, negative = inhibition, most hits filed as inhibitors; note: potency is the fitted concentration of half-maximal effect; % is set by controls: 0 for no effect and ±100 for the full control effect; nearly all actives have a fitted effect of over 60% in size
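In this displacement format the biotinylated H3(5-23) peptide acetylated at Lys14 serves as ligand at 50 nM, with BAZ2B at 50 nM in PBS pH 7.4 containing 0.01% Tween-20. Donor and acceptor beads are 10 ug/mL final.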
HP1b binding inh – blocks HP1-beta chromodomain binding to methylated histone tails; P83916; AlphaScreen HP1-beta / biotin-H3K9me3 peptide binding; Potency, µM (titrated, usually from 114 µM), without a hit: top-dose activity change, negative = inhibition, hits mostly inhibitors; hit rate 0.56% among 390,000; AID 540317; note: potency is the fitted concentration of half-maximal effect; nearly all actives have a fitted effect of over 70% in size
Target sequence (P83916 whole entry, looked up): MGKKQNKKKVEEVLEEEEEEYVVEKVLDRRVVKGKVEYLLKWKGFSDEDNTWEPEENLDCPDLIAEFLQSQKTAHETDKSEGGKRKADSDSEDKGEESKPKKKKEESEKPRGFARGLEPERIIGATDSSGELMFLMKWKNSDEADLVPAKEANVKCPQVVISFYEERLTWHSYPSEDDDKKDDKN
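Compound inhibition of the preformed complex between 50 nM HP1-beta and 50 nM biotinylated H3K9me3 peptide was read by AlphaScreen. Buffer was PBS pH 7.4 with 0.01% Tween-20. Incubations ran 30 min at room temperature, with 10 ug/mL donor/acceptor beads.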
JMJD2A Tudor inh – blocks the human JMJD2A Tudor domain; AlphaScreen JMJD2A-Tudor / H3K4me3 peptide binding; Potency, µM (series often up to 114 µM), without a hit: top-dose activity change, negative = inhibition, most hits filed as inhibitors; hit rate 4.4% among 390,000; AID 504339; note: potency is the fitted concentration of half-maximal effect; % is set by controls: 0 for no effect and ±100 for the full control effect; nearly all actives have a fitted effect of over 50% in size
G9a block – blocks human histone lysine methyltransferase G9a | Potency, µM (highest dose often 102 µM), inactives show at the highest dose activity, negative = inhibition, actives largely listed as inhibitors | hit rate 8.8% among 350,000 | AID 504332 | G9a H3K9 monomethylation, AlphaScreen, 2 h; note: potency is the fitted concentration of half-maximal effect; % is set by controls: 0 for no effect and ±100 for the full control effect; nearly all actives have a fitted effect of over 75% in size
Target sequence (Q96KQ7 913-1193 limits assumed): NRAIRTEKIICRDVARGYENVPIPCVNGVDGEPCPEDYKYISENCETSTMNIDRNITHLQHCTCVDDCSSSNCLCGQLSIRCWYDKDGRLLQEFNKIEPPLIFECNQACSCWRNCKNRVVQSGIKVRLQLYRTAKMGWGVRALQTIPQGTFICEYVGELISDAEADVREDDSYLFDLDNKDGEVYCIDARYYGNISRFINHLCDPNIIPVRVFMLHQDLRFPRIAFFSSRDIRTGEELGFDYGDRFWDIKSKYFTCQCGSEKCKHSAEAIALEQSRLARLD
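Step 1: enzyme (final 20 nM) with compound, 15 min RT. Step 2: substrate peptide 500 nM and SAM 20 uM, 2 h RT. Step 3: anti-H3K9me1 antibody and AlphaScreen beads, 10 min, then plate read.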
L3MBTL1 block – blocks human L3MBTL1; Potency, µM (titrated, usually from 57.1 µM), inactives show at the highest dose activity, negative = inhibition, actives largely listed as inhibitors; AlphaScreen L3MBTL1–H3K9me1 peptide binding; hit rate 0.66% among 230,000; note: potency is the fitted concentration of half-maximal effect; % is set by controls: 0 for no effect and ±100 for the full control effect; nearly all actives have a fitted effect of over 60% in size
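First, the protein-peptide complex forms for 30 min at room temperature (L3MBTL1 50 nM, biotinylated H3K9me1 peptide 75 nM). Next, compounds are pin-transferred and incubated 30 min. Finally, AlphaScreen beads are added and read after 30 min.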
PI5P4K alpha inh – blocks human PI5P4K alpha kinase activity. PI5P4Kalpha enzyme, ADP-Glo luminescence, 60 min; hits give low values. max response, %. hit rate 1.2% among 330,000; active = max response of -50% or lower; inconclusive = between -30% and -50%; inactive = -30% or higher; note: value at the top dose of about 77 µM; % is set by controls: 0 for no effect and ±100 for the full control effect
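PI5P4Kalpha ADP-Glo assay; 5 microM ATP final; 60 min RT reaction; HEPES pH 7.4/EGTA/CHAPS, 5% DMSO; controls lacking substrate or enzyme; luminescent end-point.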
* = called active by the depositor; u = inconclusive; x = no result shown; ! = not confirmed by another sample; [ ] = remark or other dose. In the library only some 11% were active in any assay of this set; here they are far more common. Unless noted, calls come from the whole dose curve; as a rule, active = well fitted inhibition curve with a large enough effect; inconclusive = small, poorly fitted or top-dose-only effect; inactive = no such curve, though single readings can be large or run the other way.

SMILES	BAZ2B inh	HP1b binding inh	JMJD2A Tudor inh	G9a block	L3MBTL1 block	PI5P4K alpha inh
O=C(Cn1c(=O)oc2cc(S(=O)(=O)N3CCCCCC3)ccc21)Nc1ccc(F)cc1F	-1.2%	1.0%	-19.8%	5.2%[59 µM]	x	x
N[C@@H](Cc1ccc(F)cc1)C(=O)O	x	89.0%	-25.5%	10µM*!	x	5.6
O=[N+]([O-])c1ccc(NC(=S)N2CCc3ccccc32)cc1	u	-15.5%	u	35.5µM*	x	1.1
Clc1cccc(-c2nnc3sc(-c4ccc5c(c4)OCO5)nn23)c1	-3.7%	x	x	10µM*	-1.3%	x
O=S(=O)(c1ccc(=S)[nH]c1)N1CCOCC1	-5.5%	-19.2%	11.2µM*	u	2.0%	u
O=S(=O)(NC(=S)c1ccccc1)c1ccccc1	x	-6.2%	-35.0%	x	x	-9.7
O=C(Nc1nc(-c2ccccn2)cs1)c1ccc(Br)s1	35.5µM*	23.1%	u	50.1µM*	x	x
O=S(=O)(Nc1cccc(-c2ccc(N3CCCC3)nn2)c1)c1ccc(F)c(C(F)(F)F)c1	-18.8%	9.6%[57 µM]	-31.3%	10.5%[59 µM]	x	x
COc1cccc(Cn2c(CNS(=O)(=O)c3ccc4c(c3)CCCC4)nc3cccnc32)c1	-13.4%	14.4%[57 µM]	-27.7%	10.3%[59 µM]	x	x
CCOc1cc(/C=C2/C(=O)ON=C2C)ccc1O	-38.1%	4.3%	-4.0%	50.1µM*	x	-16.2
CC1CCc2c(sc(NC(=O)C3c4ccccc4Oc4ccccc43)c2C(N)=O)C1 (stereo unspecified)	8.7%	23.3%	-15.9%	1.1%[59 µM]	-3.8%	16.0
Cc1ccccc1OCC(O)CN1CCN(CC(O)COc2ccccc2C)C(C)C1 (stereo unspecified)	22.4µM*	u	2µM*	17.8%[2.33 µM]	x	14.4
Cn1c2ccccc2c2c(C(=O)N3CCN(c4ccc(F)cc4)CC3)cn(C3CCCCC3)c(=O)c21	-0.9%	26.1%	u	u	x	x
O=C1/C(=C/c2cccs2)NC(=S)N1C1CC1	-33.2%	14.2%	39.8µM*	39.8µM*	-0.7%	-11.1
CCn1c(=O)n(-c2ccc(F)cc2)c(=O)c2sc3ccccc3c21	3.8%	58.5%	-13.2%	1.2%[59 µM]	x	x
COc1ccc(CC2(CO)CCN(Cc3cccnc3)CC2)cc1	-15.7%	45.9%	10.5%[57.1 µM]	35.5µM*	-22.6%	-0.4
CC(C)CCn1c(=O)c2sccc2n2c(CCCC(=O)NCc3ccc(F)cc3)nnc12	-11.8%	49.9%	-10.6%	-19.7%[59 µM]	x	x
O=C(Cc1ccc(Cl)cc1)Nc1cc(S(=O)(=O)N2CCOCC2)ccc1N1CCCC1	-9.4%	35.6%	-6.8%[11.4 µM]	44.7µM*	0.8%	1.2
COc1cc(C(=O)NC(=S)N(CCc2ccccc2)CCc2ccccc2)cc(OC)c1OC	8.91µM*	1.9%	-23.6%	8.7%[59 µM]	u	23.0
COc1ccc(-c2sc3ccc(N4CCOCC4)cc3c2C#CC(C)(C)O)cc1	50.1µM*	26.9%	u	-2.3%[0.501 µM]	0.5%	32.1
CCOc1ccc(CCNC(=O)c2cc3c(=O)oc4ccc(C)cc4c3s2)cc1OCC	-3.8%	13.0%	u	-8.7%[59 µM]	x	x
COc1ccc(/C(C)=N/NC(=O)CNC(=O)/C=C\c2ccco2)cc1	79.4µM*	-6.9%	u	-28.6%	x	-28.7
COc1ccccc1-c1nnc(C2CCN(C(=O)c3cccc(Cl)c3)CC2)o1	-0.5%	54.6%	-5.0%	0.1%[59 µM]	x	x
CC(=O)c1ccc(NCC(=O)N2CCN(c3ccccc3)CC2)cc1	-31.7%	41.6%	-0.4%	14.1µM*	x	-13.3
CCOc1ccc(NC(=O)c2c(C)nn(-c3ccc(F)cc3)c2-n2cccc2)cc1	-5.7%	17.4%	-7.6%	u	x	x
SMILES	BAZ2B inh	HP1b binding inh	JMJD2A Tudor inh	G9a block	L3MBTL1 block	PI5P4K alpha inh
O=C(NCCc1ccc(Cl)cc1)c1cnc2sc(N3CCCC3)nn2c1=O	-3.4%	-4.5%	-1.3%	5.0%[59 µM]	x	x
COc1ccc(/C=C2\SC(=S)N(C(C(=O)O)c3ccccc3)C2=O)c(OC)c1 (stereo unspecified)	u	6.9%	-32.7%	50.1µM*	-18.8%	-1.2
CCOc1ccc2c(ccc(/C=C/c3cc(C)c4cccnc4c3O)[n+]2C)c1	x	u	10µM*	x	x	-84.7*
CCCCn1c(=O)c2oc3ccccc3c2n(Cc2ccccc2C)c1=O	9.2%	13.5%	0.0%	9.0%[59 µM]	x	x
CCN1CCN(c2ncc3c(n2)CCN(Cc2cc(Br)cs2)C3)CC1	50.1µM*	3.9%	79.4µM*	22.4µM*	x	x
CCOc1ccc(-n2c(SCc3nc(-c4ccc(C)cc4)no3)nnc2-c2ccncc2)cc1	-5.5%	13.5%	-35.8%	79.4µM*	x	x
COc1ccc(-c2nsc(NC(=O)c3oc4cc(C)c(C)cc4c3C)n2)cc1	0.4%	15.4%	-14.2%	-27.2%[59 µM]	x	x
CC1=C(C)C(=O)C(N2CCOCC2)=CC1=O	u	-3.3%	-26.6%	44.7µM*	-7.4%	2.9
CCC(CO)Oc1cc(NCc2ccc(C(C)(C)C)cc2)c2ncn(C(C)C)c2c1 (stereo unspecified)	x	-17.1%	25.1µM*	x	-14.0%	0.1
CCOC(=O)C1=C(O)/C(=C\c2ccc(O)c(OCC)c2)N=C1C	-19.2%	1.0%	-6.7%	u	-4.2%	1.6
Cc1cccc(C(=O)OCC(=O)c2ccc(CC(=O)N3CCOCC3)s2)c1C	50.1µM*	-11.8%	u	2.1%[2.33 µM]	u	-59.9*
CC(C)C(=O)OC1=CN(Cc2ccccc2)S(=O)(=O)c2ccccc21	21.8%	74.9%	33.4%	7.8%[59 µM]	x	x
S=c1[nH]ncn1/N=C/c1ccco1	x	x	x	x	x	2.7
COc1cn(-c2ccccc2)nc1C(=O)Nc1ccccc1	-4.8%	1.8%	-9.2%	50.1µM*	x	-5.1
CCOc1ccc(CNC(=O)CN2C(=O)CCn3nc(-c4cn(C)c5ccccc45)cc32)cc1OC	-15.5%	12.4%[57 µM]	-22.0%	-2.8%[59 µM]	x	x
CC(C)CCC(CCNCc1ccccn1)c1ccc2c(c1)OCO2 (stereo unspecified)	56.2µM*	9.5%	39.8µM*	15.8µM*	x	4.2
CN(C)c1ccc(C(=S)N2CCOCC2)cc1	x	23.4%	0.8%	3.2%[59 µM]	-1.2%	x
CCOC(=O)c1cc(NC(=O)c2ccccc2)c(=O)n2c1oc1ccc(Cl)cc12	33.3%	63.3%	-2.7%	38.0%[59 µM]	x	x
Cc1cccc(CSc2ccc(S(=O)(=O)N3CCCC3)cn2)c1	54.1%	140.7%	80.1%	14.1µM*	154.5%	11.3
COc1ccc(NC(=S)N2CCc3ccccc32)cc1OC	u	10.1%	-24.1%	50.1µM*	x	-0.2
